# Laboratory results published in PubChem BioAssay (Tox21).
# Values joined by “and” are separate entries in the source; they are usually repeats but may differ in a detail not shown here. Equal entries are not always repeated. Inconclusive results are not listed. A call without a number means that no potency is given here. Active and inactive are the calls of the source. Unless noted, calls come from the whole dose curve; as a rule, active = well fitted curve in the direction sought with a large enough effect in the repeat runs; inconclusive = weak or mixed curves; inactive = flat fitted curve, though single readings scatter.
# How the values were obtained:
# [1] = qHTS assay to test for compound auto fluorescence at 535 nm (green) in HEK293 cells (AID 720680)
# [2] = qHTS assay to test for compound auto fluorescence at 460 nm (blue) in HEK293 cell free culture (AID 720681)
# Procedure, shortened: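 Test compounds were pinned into cell-free culture medium (DMEM with 10% FBS) and fluorescence was read directly at Ex/Em 405/460 nm. Signals were expressed as fluorescence equivalents of triamterene, with DMSO vehicle as control.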
# [3] = qHTS assay to test for compound auto fluorescence at 535 nm (green) in HEK293 cell free culture (AID 720682)
# Procedure, shortened: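 Compounds were pin-transferred into cell-free DMEM with 10% FBS, and green fluorescence was read at excitation 485 nm and emission 535 nm. Intensities were expressed as fluorescein-equivalent values.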
# [4] = qHTS assay to test for compound auto fluorescence at 590 nm (red) in HEK293 cell free culture (AID 720683)
# Procedure, shortened: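 Tox21 10K library compounds were pinned into cell-free DMEM with 10% FBS and fluorescence was read at excitation 540 nm. Activity is expressed as Rose Bengal sodium equivalency.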
# [5] = qHTS assay to test for compound auto fluorescence at 590 nm (red) in HepG2 cell free culture (AID 720684)
# Procedure, shortened: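 Measured in medium alone (MEM containing 10% FBS) following pintool addition of compound; emission at 590 nm with 540 nm excitation, referenced to Rose Bengal sodium.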
# [6] = qHTS assay to test for compound auto fluorescence at 460 nm (blue) in HepG2 cell free culture (AID 720685)
# Procedure, shortened: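 Compound (23 nL) or DMSO pinned into cell-free MEM with 10% FBS; blue fluorescence read at 405/460 nm excitation/emission, expressed as auto-fluorescence equivalency to triamterene.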
# [7] = qHTS assay to test for compound auto fluorescence at 535 nm (green) in HepG2 cell free culture (AID 720686)
# [8] = qHTS assay to test for compound auto fluorescence at 460 nm (blue) in HepG2 cells (AID 720687)
# Procedure, shortened: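 Cells (2,000/well in MEM with 10% FBS) attached overnight at 37 C, then were exposed to compound or DMSO for 1 hr at 37 C, 5% CO2. Fluorescence read at Ex/Em 405/460 nm, expressed as triamterene-equivalent signal.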
# [9] = molecular target: Glucocorticoid receptor (Homo sapiens) (UniProt P04150); assay: qHTS assay to identify small molecule antagonists of the glucocorticoid receptor (GR) signaling pathway (AID 720692; active = well fitted inhibition curve with a large enough effect in the signal ratio in the repeat runs, not every such curve was filed as active; the % refers to the signal ratio; note: potency is the fitted concentration of half-maximal effect)
# Procedure, shortened: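 GR-bla HeLa cells carrying a GRE-driven beta-lactamase reporter received compound after 4 h plating, then dexamethasone (5 nM final). After 18 h at 37C, the FRET substrate was loaded for 2 h at room temperature and fluorescence read.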
# [10] = molecular target: Glucocorticoid receptor (Homo sapiens) (UniProt P04150); assay: qHTS assay to identify small molecule agonists of the glucocorticoid receptor (GR) signaling pathway (AID 720691; active = well fitted activation curve with a large enough effect in the signal ratio in the repeat runs, not every such curve was filed as active; the % refers to the signal ratio); settings: GR-bla HeLa, beta-lactamase reporter ratio, 18 h; activation: at 62.4 µM (top of the series)
# Procedure, shortened: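 GR-bla HeLa cells carrying a GRE-driven beta-lactamase reporter, exposed to compounds for 18 h at 37 C. Reporter activation read as fluorescence after 2 h with LiveBLAzer B/G FRET substrate at room temperature.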
# Chain of Glucocorticoid receptor (Homo sapiens) (P04150 whole entry, looked up): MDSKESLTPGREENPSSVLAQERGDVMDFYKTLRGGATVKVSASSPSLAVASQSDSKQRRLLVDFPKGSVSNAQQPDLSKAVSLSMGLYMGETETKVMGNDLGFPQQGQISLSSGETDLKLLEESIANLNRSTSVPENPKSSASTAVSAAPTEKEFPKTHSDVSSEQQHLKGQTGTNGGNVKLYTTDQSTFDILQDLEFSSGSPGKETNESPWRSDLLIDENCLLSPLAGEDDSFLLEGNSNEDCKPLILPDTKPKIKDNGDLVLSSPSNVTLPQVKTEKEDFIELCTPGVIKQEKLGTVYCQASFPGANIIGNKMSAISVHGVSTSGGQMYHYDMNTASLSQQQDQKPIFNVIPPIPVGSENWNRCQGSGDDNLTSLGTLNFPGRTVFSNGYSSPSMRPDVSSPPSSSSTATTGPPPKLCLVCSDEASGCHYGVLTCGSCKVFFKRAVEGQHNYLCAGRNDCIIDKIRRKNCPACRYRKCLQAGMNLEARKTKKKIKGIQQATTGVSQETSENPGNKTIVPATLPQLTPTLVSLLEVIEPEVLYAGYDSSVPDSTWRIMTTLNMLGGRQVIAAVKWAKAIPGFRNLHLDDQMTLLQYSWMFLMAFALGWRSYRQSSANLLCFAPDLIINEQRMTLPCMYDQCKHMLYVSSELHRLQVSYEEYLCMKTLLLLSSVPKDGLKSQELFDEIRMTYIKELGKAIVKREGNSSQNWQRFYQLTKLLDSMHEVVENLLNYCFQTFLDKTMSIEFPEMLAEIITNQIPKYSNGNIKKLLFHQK
Compound,Potency [1],Potency [2],Potency [3],Potency [4],Potency [5],Potency [6],Potency [7],Potency [8],Potency [9],Potency [10]
CC(=O)Oc1ccc(C2(c3ccc(OC(C)=O)cc3)Oc3ccccc3NC2=O)cc1,inactive,inactive,inactive,inactive,inactive,inactive,inactive,inactive,19 µM (active),–
C=CC(=O)OCCC#N,inactive,inactive,inactive,inactive,inactive,inactive,inactive,–,–,inactive
Cc1cccc(Br)c1,inactive,inactive,inactive,inactive,inactive,inactive,inactive,inactive,inactive,inactive
S=P(N1CC1)(N1CC1)N1CC1,inactive,inactive,inactive,inactive,inactive,inactive,inactive,inactive,inactive,inactive
Cc1cn[nH]c1,inactive,inactive,inactive,inactive,inactive,inactive,inactive,–,inactive,inactive
CCCCCCCCCC(=O)N(C)C,inactive,inactive,inactive,inactive,inactive,inactive,inactive,inactive,inactive,inactive
CCc1ccc(O)c(C(C)(C)C)c1,inactive,inactive,inactive,inactive,inactive,inactive,inactive,inactive,inactive,–
O=C(c1ccccc1)c1cc(Cl)ccc1O,inactive,inactive,inactive,inactive,inactive,inactive,inactive,inactive,inactive,inactive
Nc1cc(Cl)c([N+](=O)[O-])cc1O,inactive,inactive,inactive,inactive,inactive,inactive,inactive,inactive,inactive,inactive
CCCCCCCCCCOCC(O)CN (stereo unspecified),inactive,inactive,inactive,inactive,inactive,inactive,inactive,inactive,26.8 µM (active),–
COc1cc(C(=O)NS(=O)(=O)c2ccccc2C)ccc1Cc1cn(C)c2ccc(NC(=O)OC3CCCC3)cc12,inactive,inactive,inactive,inactive,inactive,inactive,inactive,inactive,12 µM (active),inactive
CCCCCCCCCCCCCOP(=O)(O)O,inactive,inactive,inactive,inactive,inactive,inactive,inactive,inactive,inactive,inactive
N#CSCSc1nc2ccccc2s1,inactive,inactive,inactive,inactive,inactive,inactive,inactive,inactive,24.5 µM (active),–
C=C(c1ccc(C(=O)O)cc1)c1cc2c(cc1C)C(C)(C)CCC2(C)C,inactive,inactive,inactive,inactive,inactive,inactive,inactive,inactive,9.77 µM (active),–
NCCCCCCNCCCCCCN,inactive,inactive,inactive,inactive,inactive,inactive,inactive,inactive,inactive,inactive
CC(=O)Oc1ccc(C2(c3ccc(OC(C)=O)cc3)C(=O)Nc3ccccc32)cc1,inactive,inactive,inactive,inactive,inactive,inactive,inactive,–,16.9 µM (active) and 26.8 µM (active),inactive
NCCCC(O)(P(=O)(O)O)P(=O)(O)O,inactive,inactive,inactive,inactive,inactive,inactive,inactive,–,inactive,inactive
CCO[Si](CCCSSSSCCC[Si](OCC)(OCC)OCC)(OCC)OCC,inactive,inactive,inactive,inactive,inactive,–,inactive,inactive,inactive,inactive
Clc1ccc(C(c2ccccc2Cl)C(Cl)Cl)cc1 (stereo unspecified),inactive,inactive,inactive,inactive,inactive,inactive,inactive,–,10.7 µM (active) and 27.5 µM (active),–
CCc1cccc(C)c1,inactive,inactive,inactive,inactive,inactive,–,inactive,inactive,inactive,inactive
Clc1ccc(C(Cn2ccnc2)OCc2ccsc2Cl)c(Cl)c1 (stereo unspecified),inactive,inactive,inactive,inactive,inactive,–,inactive,inactive,–,–
CCCCCCCCCCCC(=O)N(CC)CC,inactive,inactive,inactive,inactive,inactive,–,inactive,inactive,–,–
O=C1NCN(c2ccccc2)C12CCN(CCCC(c1ccc(F)cc1)c1ccc(F)cc1)CC2,inactive,inactive,inactive,inactive,inactive,–,inactive,inactive,–,–
CC(=O)OC(OC(C)=O)c1ccc([N+](=O)[O-])o1,inactive,inactive,inactive,inactive,inactive,–,inactive,inactive,55.9 µM (active),–
CN(Cc1cc(Br)cc(Br)c1N)C1CCCCC1,inactive,inactive,inactive,inactive,inactive,–,inactive,–,inactive,inactive
O=C(O)CCn1c2c(c3ccccc31)C[C@H](NS(=O)(=O)c1ccc(F)cc1)CC2,inactive,inactive,inactive,inactive,–,inactive,inactive,–,–,–
CCCN(CCc1cccs1)[C@H]1CCc2c(O)cccc2C1,inactive,inactive,inactive,inactive,inactive,–,inactive,inactive,inactive,inactive
C=CC(=O)OCCOCC(CC)(COCCOC(=O)C=C)COCCOC(=O)C=C,inactive,inactive,inactive,inactive,inactive,–,inactive,inactive,22.8 µM (active),–
